Measured values as given in PubChem BioAssay (Tox21).
Several values for one entry are separate records, joined by “and”; a condition that tells them apart may be missing. Equal values may be shown once. Inconclusive results are not listed. A number with no mark means an inactive call. Activity calls are given as the source filed them. Calls come from the whole dose curve; as a rule, active = well fitted cell-killing curve with a large enough effect in the repeat runs; inconclusive = weak or mixed curves, or effect the other way; inactive = flat fitted curve, though single readings scatter.

Experiment: cAMP Responsive Elements (CRE) small molecule antagonists, cell-based qHTS assay: qHTS cell viability counter screen (AID 2060913); note: nearly all actives have a fitted effect of over 40% in size
Conditions: CRE-bla HEK293T viability, CellTiter-Glo luminescence, 5 h; series mostly up to 92.4 µM; viability change, negative = cytotoxic: at the top concentration
Procedure, shortened: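 Cytotoxicity read in the same wells as the CRE-bla HEK293T antagonist assay: after 3 h compound with 0.25 uM NKH477 final and 2 h beta-lactamase substrate, CellTiter-Glo luminescence measured.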
% is set by controls: 0 for no effect and ±100 for the full control effect; potency is the fitted concentration of half-maximal effect.

Row | Structure (SMILES) | viability change, negative = cytotoxic | Potency
1 | C1CCCCCCCCCCC1 | 3.07% [at 18.9 µM] | –
2 | CC(CCc1ccccc1)NCC(O)c1ccc(O)c(C(N)=O)c1 (stereo not given) | 0.333% | –
3 | Nc1ccc2ccccc2c1S(=O)(=O)O | -7.46% | –
4 | CC(=O)OC(C)(C)Cc1ccccc1 | -1.87% | –
5 | CCO[Si](CCCN)(OCC)OCC | – | inactive
6 | O=C(O)CCC(=O)Nc1ccc(S(=O)(=O)Nc2nccs2)cc1 | -0.863% [at 42.5 µM] | –
7 | CCCCC(CC)COCCO (stereo not given) | 8.7% | –
8 | CC(C)c1ccc2oc3nc(N)c(C(=O)O)cc3c(=O)c2c1 | -3.79% [at 42.5 µM] | –
9 | Cc1nc2n(c(=O)c1CCN1CCC(C(=O)c3ccc(F)cc3)CC1)CCS2 | 13.4% [at 42.5 µM] | –
10 | CCCCCCCCCCC | 0.0113% | –
11 | CCCCc1ccc2c(n1)[C@@H](c1ccc(OC)cc1C[C@H](C)C(=O)O)[C@H](C(=O)O)[C@H]2c1ccc2c(c1)OCO2 | 2.9% | –
12 | Cc1[nH]cnc1-c1ccc(Cl)cc1 | 0.591% [at 42.5 µM] | –
13 | CC(C)OC(=O)C(C(=O)OC(C)C)=C1SC=CS1 | -4.94% [at 42.5 µM] | –
14 | CC(C)CCCC(C)(C)O | -6.23% | –
15 | CN(C)c1ccc(C(=C2C=CC(=[N+](C)C)C=C2)c2ccccc2)cc1 | – | 15.4 µM (active) and 11.9 µM (active) and 10.6 µM (active)
16 | Cc1cc(C)c(C)c(C)c1 | 0.653% | –
17 | CCCCCCCCCCCCCCC(=O)NC(CO)CCCCCCCCCCCCCC (stereo not given) | -0.328% | –
18 | Cc1cccc2nccnc12 | -2.62% | –
19 | CC(CC1c2ccccc2CCc2ccccc21)CN(C)C (stereo not given) | -0.565% [at 42.5 µM] | –
20 | Cc1c(F)cc2c(=O)c(C(=O)O)cn3c2c1CCC3C (stereo not given) | 0.94% [at 42.5 µM] | –

Row | Structure (SMILES) | viability change, negative = cytotoxic | Potency
21 | CCCCCCCCCCCCCC[P+](CCCC)(CCCC)CCCC (tested in a mixture with another compound) | – | 2.45 µM (active)
22 | CN(C)CCCOc1nn(Cc2ccccc2)c2ccccc12 | -1.48% [at 42.5 µM] | –
23 | CC(=O)c1ccc2c(c1)Cc1ccccc1-2 | -12.3% | –
24 | CN1C(C(=O)Nc2ccccn2)=C(O)c2sccc2S1(=O)=O | -3.15% [at 42.5 µM] | –
25 | CCCCc1ccc(N)cc1 | 4.6% | –
26 | CC(=O)[C@]1(O)Cc2c(O)c3c(c(O)c2[C@@H](O[C@H]2C[C@H](N)[C@H](O)[C@H](C)O2)C1)C(=O)c1ccccc1C3=O | 12.9% [at 42.5 µM] | –
27 | Cc1c(N(C)CS(=O)(=O)O)c(=O)n(-c2ccccc2)n1C | – | inactive
28 | CCOC(=O)CC(C)C | 3.74% | –
29 | CC(CSC(=O)c1ccccc1)C(=O)N1C[C@@H](Sc2ccccc2)C[C@H]1C(=O)O (stereo not given in full) | 1.17% [at 18.9 µM] | –
30 | OCC(O)c1ccccc1 (stereo not given) | -3.2% | –
31 | CNC(=O)N(c1ccccc1)c1ccccc1 | 0.18% | –
32 | CC1=NS(=O)(=O)c2cc(Cl)ccc2N1 | 8.19% [at 42.5 µM] | –
33 | COC(=O)CCC(=O)OC | – | inactive
34 | Cc1cnc(C)c(C)n1 | 0.353% | –
35 | CN(C/C=C/C#CC(C)(C)C)Cc1cccc2ccccc12 | -5.7% [at 42.5 µM] | –
36 | O=C1NC2CCCCN2C12CCN(CCCN1c3ccccc3CCc3ccc(Cl)cc31)CC2 (stereo not given) | -15% [at 42.5 µM] | –
37 | CN1[C@@H]2CC[C@@H]1CC(OC(=O)C(CO)c1ccccc1)C2 (stereo not given in full) | 1.31% [at 42.5 µM] | –
38 | C=C1c2cccc(O)c2C(O)=C2C(=O)[C@]3(O)C(O)=C(C(N)=O)C(=O)[C@@H](N(C)C)[C@@H]3[C@@H](O)[C@H]12 | 5.53% [at 42.5 µM] | –
39 | O=C(c1ccc(O)cc1)c1ccc(O)cc1O | – | inactive
40 | CCCn1cnc2c1c(=O)n(CCCCC(C)=O)c(=O)n2C | 0.469% [at 42.5 µM] | –
